# In PubChem BioAssay (NCI):
# The panel holds about 79,000 compounds, 15% with a hit somewhere; the sample as a whole holds those more often. Values without a mark were called inactive. The source made the active and inactive calls. Cut-off read from the data, not from the text of the source: active = growth inhibition above about 70%; inactive = the rest.
# Experiments:
# [1] = NCI Yeast Anticancer Drug Screen. Data for the rad52 strain (AID 147);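 note: 0% = growth of vehicle-treated control cultures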; settings: S. cerevisiae rad52 mutant growth inhibition, stronger effect = higher value
# Outline: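 Growth of repair-deficient yeast cells was compared between compound-treated and vehicle-treated cultures to give percent inhibition.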
# [2] = NCI Yeast Anticancer Drug Screen. Data for the wt1 strain (AID 149);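 note: 0% = growth of vehicle-treated wt1 cultures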; settings: S. cerevisiae wt1 strain (SPY 50644) growth inhibition, stronger effect = higher value
# Outline: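 Using yeast strain wt1, compound-induced growth inhibition was determined against vehicle-treated cultures.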
# [3] = NCI Yeast Anticancer Drug Screen. Data for the rad50EPP+ strain (AID 151);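 note: 0% = growth of vehicle-treated control cultures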; settings: S. cerevisiae rad50 mutant strain, stronger effect = higher value
# Outline: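 Measured: growth inhibition of rad50EPP+ yeast. Reference: vehicle-treated controls. Screen uses strains with defined genetic alterations in DNA damage repair or cell cycle control.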
# [4] = NCI Yeast Anticancer Drug Screen. Data for the rad50 strain (AID 155);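 note: 0% = growth of vehicle-only cultures of the same strain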; settings: S. cerevisiae rad50 strain growth inhibition, stronger effect = higher value
# Outline: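 Relative growth inhibition (compound vs vehicle) was measured in yeast with a defined repair-gene alteration.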
# [5] = NCI Yeast Anticancer Drug Screen. Data for the mec2-1 strain (AID 157); settings: S. cerevisiae mec2-1 strain, stronger effect = higher value
# Outline: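 Compounds were applied to mec2-1 yeast cells. Their growth was then compared with that of vehicle-treated cultures to give growth inhibition.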
# [6] = NCI Yeast Anticancer Drug Screen. Data for the rad14 strain (AID 159);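 note: 0% = growth of vehicle-treated control cultures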; settings: S. cerevisiae rad14 strain growth inhibition, stronger effect = higher value
# Outline: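 Screen for anticancer potential: a yeast strain altered in DNA damage repair is grown with compound, and reduced growth is quantified against vehicle controls.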
# [7] = NCI Yeast Anticancer Drug Screen. Data for the sgs1 mgt1 strain (AID 161);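 note: 0% = growth of cultures given vehicle only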; settings: S. cerevisiae sgs1 mgt1 strain, stronger effect = higher value
# Outline: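 Percent growth inhibition was derived by comparing compound-exposed mutant yeast with vehicle-exposed cultures. The strain carries alterations in DNA damage repair.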
# [8] = NCI Yeast Anticancer Drug Screen. Data for the CLN2oe strain (AID 163);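 note: 0% = growth of vehicle-only control cultures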; settings: S. cerevisiae CLN2oe strain, stronger effect = higher value
# Outline: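 Cells of an engineered yeast line with disturbed cell-cycle regulation are treated with compound. Inhibition of growth is then calculated relative to the vehicle-treated reference.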
# [9] = NCI Yeast Anticancer Drug Screen. Data for the cln2 rad14 strain (AID 165);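 note: 0% = growth equal to vehicle treated cultures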; settings: S. cerevisiae cln2 rad14 strain, stronger effect = higher value
# Outline: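 Strain: cln2 rad14 yeast, altered in cell cycle control and DNA damage repair. Read-out: growth inhibition vs vehicle.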
# [10] = NCI Yeast Anticancer Drug Screen. Data for the bub3 strain (AID 167); settings: S. cerevisiae bub3 mutant strain, stronger effect = higher value
# Outline: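 Screening used yeast with an engineered genetic alteration affecting cell cycle control. Compound-exposed cultures were compared with vehicle cultures, and reduced growth was taken as inhibition.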
# [11] = NCI Yeast Anticancer Drug Screen. Data for the wt2 strain (AID 169);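 note: 0% = growth of vehicle-treated yeast cultures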; settings: S. cerevisiae wt2 strain growth inhibition, stronger effect = higher value
# Outline: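 Growth of compound-treated yeast is measured and expressed as inhibition relative to vehicle-only controls.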
# [12] = NCI Yeast Anticancer Drug Screen. Data for the mlh1 strain (AID 171);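 note: 0% = growth of vehicle-treated control cultures of the same strain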; settings: S. cerevisiae mlh1 strain growth inhibition, stronger effect = higher value
# Outline: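 Test agents were incubated with yeast bearing a defined DNA damage repair or cell cycle control alteration; values are growth inhibition normalised to vehicle-treated cultures.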
# [13] = NCI Yeast Anticancer Drug Screen. Data for the sgs1 strain (AID 173);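 note: 0% = growth of vehicle-only control cultures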; settings: S. cerevisiae sgs1 mutant, stronger effect = higher value
# Outline: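 Strain with an altered DNA repair or cell cycle pathway exposed to compound. Growth then measured. Value = inhibition versus vehicle control.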
# [14] = NCI Yeast Anticancer Drug Screen. Data for the mlh1 rad18 strain (AID 175); settings: S. cerevisiae mlh1 rad18 strain growth inhibition, stronger effect = higher value
# Outline: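 A repair-deficient yeast strain is exposed to test compound, and growth is scored relative to vehicle-treated controls.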
# [15] = NCI Yeast Anticancer Drug Screen. Data for the rad18 strain (AID 177); settings: S. cerevisiae rad18 mutant growth inhibition, stronger effect = higher value
# Outline: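 DNA-repair-defective yeast; compound treatment; growth inhibition scored against vehicle.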
# [16] = NCI Yeast Anticancer Drug Screen. Data for the mgt1 strain (AID 153); settings: S. cerevisiae mgt1 mutant growth inhibition, stronger effect = higher value
# Outline: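 Compounds were applied to mgt1 mutant yeast, and growth was then compared against vehicle-treated control cultures to give percent inhibition.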
# [17] = at 5.0 µM (retest, dose inferred, filed as 0.5)
# [18] = at 50.0 µM (retest, dose inferred, filed as 5.0)
smiles,measurement,setting,value
CCCCCCCCCCCCCCCCCCNC(=S)/N=C/c1c(O)c2ccccc2[nH]c1=O,growth inhibition,[1]; at 1.2 µM,7%
same,growth inhibition,[1]; at 3.7 µM,4%
same,growth inhibition,[1]; at 11.0 µM,16%
same,growth inhibition,[1]; at 33.0 µM,11%
same,growth inhibition,[1]; at 100.0 µM,12%
same,growth inhibition,[2]; at 1.2 µM,-32%
same,growth inhibition,[2]; at 3.7 µM,-6%
same,growth inhibition,[2]; at 11.0 µM,-3%
same,growth inhibition,[2]; at 33.0 µM,-3%
same,growth inhibition,[2]; at 100.0 µM,-3%
same,growth inhibition,[3]; at 1.2 µM,1%
same,growth inhibition,[3]; at 3.7 µM,3%
same,growth inhibition,[3]; at 11.0 µM,12%
same,growth inhibition,[3]; at 33.0 µM,29%
same,growth inhibition,[3]; at 100.0 µM,40%
same,growth inhibition,[4]; at 1.2 µM,-1%
same,growth inhibition,[4]; at 3.7 µM,0%
same,growth inhibition,[4]; [17],-12%
same,growth inhibition,[4]; at 11.0 µM,1%
same,growth inhibition,[4]; at 33.0 µM,1%
same,growth inhibition,[4]; [18],61%
same,growth inhibition,[4]; at 50.0 µM,63%
same,growth inhibition,[4]; at 100.0 µM,-1%
same,growth inhibition,[5]; at 1.2 µM,0%
same,growth inhibition,[5]; at 3.7 µM,2%
same,growth inhibition,[5]; [17],-5%
same,growth inhibition,[5]; at 11.0 µM,-3%
same,growth inhibition,[5]; at 33.0 µM,2%
same,growth inhibition,[5]; [18],27%
same,growth inhibition,[5]; at 50.0 µM,6.6%
same,growth inhibition,[5]; at 100.0 µM,-1%
same,growth inhibition,[6]; at 1.2 µM,1%
same,growth inhibition,[6]; at 3.7 µM,1%
same,growth inhibition,[6]; at 11.0 µM,0%
same,growth inhibition,[6]; at 33.0 µM,4%
same,growth inhibition,[6]; at 100.0 µM,4%
same,growth inhibition,[7]; [17],4%
same,growth inhibition,[7]; [18],26%
same,growth inhibition,[7]; at 50.0 µM,86.5% (active)
same,growth inhibition,[8]; at 1.2 µM,-4%
same,growth inhibition,[8]; at 3.7 µM,-3%
same,growth inhibition,[8]; at 11.0 µM,2%
same,growth inhibition,[8]; at 33.0 µM,-7%
same,growth inhibition,[8]; at 100.0 µM,3%
same,growth inhibition,[9]; [17],-7%
same,growth inhibition,[9]; [18],16%
same,growth inhibition,[9]; at 50.0 µM,-24%
same,growth inhibition,[10]; at 1.2 µM,-4%
same,growth inhibition,[10]; at 3.7 µM,-4%
same,growth inhibition,[10]; [17],-25%
same,growth inhibition,[10]; at 11.0 µM,-2%
same,growth inhibition,[10]; at 33.0 µM,-5%
same,growth inhibition,[10]; [18],69%
same,growth inhibition,[10]; at 50.0 µM,72.3% (active)
same,growth inhibition,[10]; at 100.0 µM,26%
same,growth inhibition,[11]; at 1.2 µM,-3%
same,growth inhibition,[11]; at 3.7 µM,-1%
same,growth inhibition,[11]; at 11.0 µM,-2%
same,growth inhibition,[11]; at 33.0 µM,4%
same,growth inhibition,[11]; at 100.0 µM,20%
same,growth inhibition,[12]; at 1.2 µM,0%
same,growth inhibition,[12]; at 3.7 µM,-2%
same,growth inhibition,[12]; at 11.0 µM,-3%
same,growth inhibition,[12]; at 33.0 µM,-4%
same,growth inhibition,[12]; at 100.0 µM,-4%
same,growth inhibition,[13]; at 1.2 µM,0%
same,growth inhibition,[13]; at 3.7 µM,3%
same,growth inhibition,[13]; at 11.0 µM,6%
same,growth inhibition,[13]; at 33.0 µM,11%
same,growth inhibition,[13]; at 100.0 µM,23%
same,growth inhibition,[14]; [17],9%
same,growth inhibition,[14]; [18],28%
same,growth inhibition,[14]; at 50.0 µM,58.4%
same,growth inhibition,[15]; at 1.2 µM,2%
same,growth inhibition,[15]; at 3.7 µM,4%
same,growth inhibition,[15]; at 11.0 µM,6%
same,growth inhibition,[15]; at 33.0 µM,22%
same,growth inhibition,[15]; at 100.0 µM,25%
O=[N+]([O-])c1ccc2[nH]c3c(-c4ccccc4)nccc3c2c1,growth inhibition,[1]; at 1.2 µM,-1%
same,growth inhibition,[1]; at 3.7 µM,8%
same,growth inhibition,[1]; at 11.0 µM,96% (active)
same,growth inhibition,[1]; at 33.0 µM,97% (active)
same,growth inhibition,[1]; at 100.0 µM,97% (active)
same,growth inhibition,[2]; at 1.2 µM,-4%
same,growth inhibition,[2]; at 3.7 µM,-8%
same,growth inhibition,[2]; at 11.0 µM,87% (active)
same,growth inhibition,[2]; at 33.0 µM,94% (active)
same,growth inhibition,[2]; at 100.0 µM,92% (active)
same,growth inhibition,[3]; at 1.2 µM,20%
same,growth inhibition,[3]; at 3.7 µM,43%
same,growth inhibition,[3]; at 11.0 µM,68%
same,growth inhibition,[3]; at 33.0 µM,79% (active)
same,growth inhibition,[3]; at 100.0 µM,79% (active)
same,growth inhibition,[16]; at 1.2 µM,-2%
same,growth inhibition,[16]; at 3.7 µM,-4%
same,growth inhibition,[16]; at 11.0 µM,94% (active)
same,growth inhibition,[16]; at 33.0 µM,97% (active)
same,growth inhibition,[16]; at 100.0 µM,97% (active)
same,growth inhibition,[4]; at 1.2 µM,-3%
same,growth inhibition,[4]; at 3.7 µM,2%
same,growth inhibition,[4]; [17],10%
same,growth inhibition,[4]; at 11.0 µM,92% (active)
same,growth inhibition,[4]; at 33.0 µM,96% (active)
same,growth inhibition,[4]; [18],96% (active)
same,growth inhibition,[4]; at 50.0 µM,98.8% (active)
same,growth inhibition,[4]; at 100.0 µM,96% (active)
same,growth inhibition,[5]; at 1.2 µM,-4%
same,growth inhibition,[5]; at 3.7 µM,-6%
same,growth inhibition,[5]; [17],-5%
same,growth inhibition,[5]; at 11.0 µM,96% (active)
same,growth inhibition,[5]; at 33.0 µM,98% (active)
same,growth inhibition,[5]; [18],97% (active)
same,growth inhibition,[5]; at 50.0 µM,91.2% (active)
same,growth inhibition,[5]; at 100.0 µM,98% (active)
same,growth inhibition,[7]; [17],10%
same,growth inhibition,[7]; [18],98% (active)
same,growth inhibition,[7]; at 50.0 µM,93% (active)
same,growth inhibition,[8]; at 1.2 µM,-8%
same,growth inhibition,[8]; at 3.7 µM,38%
same,growth inhibition,[8]; at 11.0 µM,96% (active)
same,growth inhibition,[8]; at 33.0 µM,96% (active)
same,growth inhibition,[8]; at 100.0 µM,96% (active)
same,growth inhibition,[9]; [17],-10%
same,growth inhibition,[9]; [18],96% (active)
same,growth inhibition,[9]; at 50.0 µM,98.3% (active)
same,growth inhibition,[10]; at 1.2 µM,10%
same,growth inhibition,[10]; at 3.7 µM,90% (active)
same,growth inhibition,[10]; [17],52%
same,growth inhibition,[10]; at 11.0 µM,96% (active)
same,growth inhibition,[10]; at 33.0 µM,97% (active)
same,growth inhibition,[10]; [18],97% (active)
same,growth inhibition,[10]; at 50.0 µM,98.8% (active)
same,growth inhibition,[10]; at 100.0 µM,96% (active)
same,growth inhibition,[11]; at 1.2 µM,0%
same,growth inhibition,[11]; at 3.7 µM,43%
same,growth inhibition,[11]; at 11.0 µM,96% (active)
same,growth inhibition,[11]; at 33.0 µM,98% (active)
same,growth inhibition,[11]; at 100.0 µM,98% (active)
same,growth inhibition,[12]; at 1.2 µM,-2%
same,growth inhibition,[12]; at 3.7 µM,15%
same,growth inhibition,[12]; at 11.0 µM,96% (active)
same,growth inhibition,[12]; at 33.0 µM,97% (active)
same,growth inhibition,[12]; at 100.0 µM,97% (active)
same,growth inhibition,[13]; at 1.2 µM,-12%
same,growth inhibition,[13]; at 3.7 µM,0%
same,growth inhibition,[13]; at 11.0 µM,93% (active)
same,growth inhibition,[13]; at 33.0 µM,97% (active)
same,growth inhibition,[13]; at 100.0 µM,96% (active)
same,growth inhibition,[14]; [17],3%
same,growth inhibition,[14]; [18],96% (active)
same,growth inhibition,[14]; at 50.0 µM,97.8% (active)
same,growth inhibition,[15]; at 1.2 µM,-1%
same,growth inhibition,[15]; at 3.7 µM,-4%
same,growth inhibition,[15]; at 11.0 µM,95% (active)
same,growth inhibition,[15]; at 33.0 µM,96% (active)
same,growth inhibition,[15]; at 100.0 µM,97% (active)
